Source: PubChem BioAssay (NCATS)
Records with an inconclusive call do not appear. Active and inactive are the calls of the source. The call rests on the fitted dose curve; in most records, active means well fitted inhibition curve with a large enough effect; inconclusive means small, poorly fitted or top-dose-only effect; inactive means flat fitted curve, though single readings scatter.

system: Zika virus NS2B-NS3 protease; test: Primary screen GU AMC qHTS for Zika virus inhibitors (AID 1347154); conditions: Zika NS2B-NS3 unlinked protease, AMC fluorogenic substrate; series mostly up to 54.1 µM;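 further: 0% = no-inhibitor control and -100% = no-enzyme control; nearly all actives have a fitted effect of over 70% in size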
In short: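 Fluorogenic AMC-substrate cleavage by noncovalent NS2B-NS3 protease complex (25 nM, pH 8.0 Tris buffer with Tween 20) followed for 15 minutes at room temperature (~20% conversion). Percent inhibition from ex340/em450 signal change, fitted by 4-parameter Hill equation.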

Potency, inactive:
Cc1nn(C)c2nc(NNC(=O)Nc3cc(Cl)nc(Cl)c3)cc(C(C)C)c12, NC(=NCc1ccc(Cl)cc1Cl)NC(=O)c1nc(Cl)c(N)nc1N, Nc1ncnc2c1ncn2C1C[C@H](O)[C@@H](CO)O1 (stereo partly drawn), Cc1ccc(CC2(O)CCN(CCOc3ccc(O)cc3)CC2)cc1, CC[C@@H](C)[C@H](NS(=O)(=O)c1cccc2ccccc12)C(=O)N[C@H](C=O)Cc1c[nH]c2ccccc12, CCCNC(=O)[C@H]1O[C@@H]1C(=O)N[C@H](C(=O)N1CCC[C@H]1C(=O)OC)[C@@H](C)CC, C[C@H](CCC(=O)NCC(=O)O)C1CC[C@H]2[C@H]3C(C[C@H](O)[C@]12C)[C@@]1(C)CC[C@@H](O)C[C@H]1C[C@H]3O (stereo partly drawn)

Activity change, negative = inhibition, inactive:
CC(Sc1nc2ccccc2[nH]1)C(=O)NN=Cc1cc(Br)ccc1O (stereo not drawn) 1.61% [at 6.83 µM]
